Screening results as filed in PubChem.
This is a sample that favours compounds with a hit; in the whole collection about 4% have one here.
KKLEB tox = CF airway cell cytotoxicity counter-screen | activity change (cytotoxicity), % at 5 µM | AID 602141 | 0.36% of 360,000 active | KKLEB CF airway cells viability, ATPlite luminescence, overnight; active compounds read low; cells stimulated with P. aeruginosa culture filtrate;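 active = corrected activity change at or below -50% at 5 µM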
TROY signal inh = TROY signaling inhibition; Q293 LMP1-TROYcd NF-kB luciferase reporter, 4 h; inhibition, % at 10 µM; 0.98% of 360,000 active; AID 1347056;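 active = compounds whose plate-normalised and pattern-corrected inhibition of the luciferase reporter signal at the single screening dose is 50% or more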
HIF-2a inh = inhibitors of HIF-2a. 786-0 RCC cells HIF-2a reporter, luciferase luminescence, overnight. inhibition, % at 18.8 µM. 0.72% of 360,000 active;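 active = inhibition of the luminescence signal of 40% or more relative to plate controls, in a single-dose primary screen at 18.75 µM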
Peg3 prom inh = inhibitors of Peg3 promoter; HeLa PEG-Prom luciferase reporter, luminescence, overnight; inhibition, % at 20 µM; 1.7% of 360,000 active; AID 588405;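 active = inhibition of at least 50% at 20 µM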
CF NFkB block = inhibitors of cystic fibrosis induced NF-kB; AID 588850; KKLEB NF-kB-GFP reporter, PAF-induced, GFP fluorescence overnight; 0.86% of 360,000 active; inhibition, % at 5 µM;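 active = at least 50% inhibition at 5 µM, scaled per plate between neutral and stimulator controls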;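 also: PAF is a Pseudomonas aeruginosa culture filtrate used as stimulus; plate controls were PAF-stimulated DMSO wells for no effect and unstimulated DMSO wells for full effect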
TWEAK-Fn14 inh = blocks TWEAK-Fn14 interaction in a reporter cell assay; TWEAK-stimulated Fn14 reporter cells, luciferase luminescence, 8 h; inhibition, % at 10 µM; 2% of 360,000 active; AID 1159606; in the data active = inhibition above about 50%
Numbers without * were called inactive; . = no result given.

SMILES | KKLEB tox | TROY signal inh | HIF-2a inh | Peg3 prom inh | CF NFkB block | TWEAK-Fn14 inh
COc1cc2sc3ccc(C#Cc4ccc(N)cc4)cc3c(=O)c2cc1OC | -32 | -26 | -29 | 11 | 18 | -115
N#C/C(=C\c1ccc(Cl)cc1Cl)c1n[nH]c(Cn2cncn2)n1 | 4 | . | 13 | -1 | 10 | 65*
CO[C@@]12[C@H](COC(N)=O)C3=C(C(=O)C(C)=C(N)C3=O)N1C[C@@H]1N[C@@H]12 | -1 | -12 | -6 | -8 | 17 | -6
N#C/C(=C\c1cccc([N+](=O)[O-])c1)c1nnc2n1CCCCC2 | -8 | 82* | 32 | 1 | 20 | 91*
CCCN(CCC)S(=O)(=O)c1ccc(N2CCCC2=O)c([N+](=O)[O-])c1 | -3 | -5 | 20 | 17 | 7 | -18
CC(C)(C)NC(=O)COc1coc(CN2CCN(Cc3ccccc3)CC2)cc1=O | -1 | 6 | 10 | -7 | -18 | 0
CCOC(=O)CSc1nc(N)c(C#N)c(-c2ccc(OCC)cc2)c1C#N | -2 | 15 | 8 | 12 | 15 | -24
COc1ccc(CC(=O)Nc2ccc(N(C)C)c3ccccc23)cc1 | -5 | 5 | 17 | 18 | -4 | 1
COC(=O)CSc1ncnc2c1cnn2Cc1ccccc1 | -8 | 8 | 18 | -9 | 5 | 4
CCOC(=O)c1c(NC(=O)COc2ccccc2)sc2c1CC(C)(C)NC2(C)C | -40 | 23 | 20 | 75* | 44 | 8
CCN1CCN(c2cc3c(cc2F)c(=O)c(C(=O)O)cn3C2CC2)CC1 | 17 | -9 | 12 | 7 | -11 | 60*
COc1ccccc1NC(=O)Nc1nc(CC(=O)N2CCN(c3ccccc3F)CC2)cs1 | 5 | 37 | -18 | 52* | -23 | 39
CN(C(=O)c1cncc(Br)c1)C1C2CC3CC(C2)CC1C3 (configuration not stated) | 0 | -30 | -45 | -21 | 8 | 0
COc1ccc(-c2csc(N3CCN(c4cc(C)nc5ccccc45)CC3)n2)cc1OC | -17 | 42 | 5 | 100* | 24 | 52*
Cc1nc(NCCc2ccccc2)c2oc3ccccc3c2n1 | -7 | 30 | -33 | -4 | 9 | 52*
COC(=O)C(C)(C(=O)OC)c1ccc([N+](=O)[O-])cn1 | 14 | -9 | 16 | 5 | -5 | 10
CCN(CC(=O)Nc1ccc(NC(C)=O)cc1)C(=O)c1cc2c(s1)CCCCC2 | -2 | -21 | -8 | -10 | -2 | -3
COCCn1c(Cc2ccccc2)nnc1SCC(=O)Nc1oc(C)c2c(C)n[nH]c(=O)c12 | -3 | 57* | -9 | 4 | -2 | 6
Cc1nc(-c2cccc(NC(=O)c3ccc(Cl)c(S(=O)(=O)N4CCCC4)c3)c2)cs1 | -6 | 48 | -37 | 55* | -6 | 44
COC(C(=O)C(O)C(C)O)C1Cc2cc3cc(OC4CC(OC5CC(O)C(O)C(C)O5)C(O)C(C)O4)c(C)c(O)c3c(O)c2C(=O)C1OC1CC(OC2CC(OC3CC(O)C(OC)C(C)O3)C(O)C(C)O2)C(O)C(C)O1 (configuration not stated) | -34 | 8 | -30 | 100* | 90* | 85*
Cc1cnc(C(=O)OCC(=O)NCc2ccc(Cl)cc2)cn1 | 17 | 13 | 8 | 0 | -13 | 4
CCn1c(-c2ccccc2)c(C(=O)CCl)c2ccccc21 | -102* | 34 | 34 | 46 | 106* | 39
COc1ccc(C)cc1S(=O)(=O)n1c([N+](=O)[O-])cnc1C | 9 | 15 | 17 | 11 | -3 | 87*
Cc1ccccc1NC(=O)c1sc2nc3c(c(-c4ccco4)c2c1N)CCC3 | 0 | -8 | -12 | 6 | -4 | 3
COc1ccc(OC)c(S(=O)(=O)Nc2cccc3ccccc23)c1 | 4 | -13 | 21 | 19 | -26 | 19
SMILES | KKLEB tox | TROY signal inh | HIF-2a inh | Peg3 prom inh | CF NFkB block | TWEAK-Fn14 inh
COc1ccc(NS(=O)(=O)c2cccs2)cc1S(=O)(=O)N1CCOCC1 | 0 | 7 | 2 | 13 | -6 | 3
COc1ccc(C(=O)NCCSc2ccccn2)cc1 | 4 | 11 | -71 | -78 | -6 | 65*
COC1=C(N)C(=O)c2nc(C)ccc2C1=O | 3 | 6 | 1 | 34 | 57* | 31
C=CCNc1nc(NCc2ccc(N(C)C)cc2)c2sc(-c3ccccc3)cc2n1 | 2 | -48 | -277 | 70* | -28 | -67
COc1cc(NC(=O)c2cc3ccccc3cc2O)c(OC)cc1Cl | -55* | 45 | -82 | -7 | 50* | 67*
O=C(/C=C/[C@H]1O[C@@H](n2ccc(=O)[nH]c2=O)[C@H](O)[C@@H]1O)NCC1CCCO1 (some centres not stated) | 2 | 4 | -4 | 2 | -24 | -3
COc1cc(NC(=O)c2cccs2)c(C(=O)OCC(=O)c2cc(C)n(-c3ccc(F)cc3)c2C)cc1OC | -29 | 83* | 6 | -13 | 20 | 90*
COc1ccc(OCC(=O)NNc2nc3ccccc3s2)cc1 | 14 | 79* | -6 | -5 | -3 | 4
Clc1ccc(-n2nnnc2Sc2ncnc3sccc23)cc1 | -10 | 70* | 93* | 108* | 83* | 75*
c1ccc(-c2nnc3nc(N4CCCCC4)nc(N4CCCCC4)n23)cc1 | -14 | 14 | -51 | -12 | 15 | 12
Cc1cc(C)cc(C(O)c2ncc(-c3ccccc3)[nH]2)c1 (configuration not stated) | 7 | 1 | 5 | 9 | 6 | 2
COC(=O)C1CCN(C2CN(Cc3ccc(C)cc3)S(=O)(=O)C2)CC1 (configuration not stated) | -7 | 0 | 1 | -6 | -7 | 16
CCOc1ccc(-c2cn3ccccc3n2)cc1 | -51* | -6 | -79 | -83 | -25 | 62*
